Our source for the residual activity values is ChEMBL document CHEMBL2218924, “A broad activity screen in support of a chemogenomic map for kinase signalling research and drug discovery” (Biochem J, 2013).

What is called residual activity is the signal under treatment as a percentage of the control signal.

In the first assay the target is Myosin light chain kinase, smooth muscle (Homo sapiens) (UniProt Q15746). The note with it: at 1 µM.
Chain of Myosin light chain kinase, smooth muscle (Homo sapiens) (Q15746 whole entry): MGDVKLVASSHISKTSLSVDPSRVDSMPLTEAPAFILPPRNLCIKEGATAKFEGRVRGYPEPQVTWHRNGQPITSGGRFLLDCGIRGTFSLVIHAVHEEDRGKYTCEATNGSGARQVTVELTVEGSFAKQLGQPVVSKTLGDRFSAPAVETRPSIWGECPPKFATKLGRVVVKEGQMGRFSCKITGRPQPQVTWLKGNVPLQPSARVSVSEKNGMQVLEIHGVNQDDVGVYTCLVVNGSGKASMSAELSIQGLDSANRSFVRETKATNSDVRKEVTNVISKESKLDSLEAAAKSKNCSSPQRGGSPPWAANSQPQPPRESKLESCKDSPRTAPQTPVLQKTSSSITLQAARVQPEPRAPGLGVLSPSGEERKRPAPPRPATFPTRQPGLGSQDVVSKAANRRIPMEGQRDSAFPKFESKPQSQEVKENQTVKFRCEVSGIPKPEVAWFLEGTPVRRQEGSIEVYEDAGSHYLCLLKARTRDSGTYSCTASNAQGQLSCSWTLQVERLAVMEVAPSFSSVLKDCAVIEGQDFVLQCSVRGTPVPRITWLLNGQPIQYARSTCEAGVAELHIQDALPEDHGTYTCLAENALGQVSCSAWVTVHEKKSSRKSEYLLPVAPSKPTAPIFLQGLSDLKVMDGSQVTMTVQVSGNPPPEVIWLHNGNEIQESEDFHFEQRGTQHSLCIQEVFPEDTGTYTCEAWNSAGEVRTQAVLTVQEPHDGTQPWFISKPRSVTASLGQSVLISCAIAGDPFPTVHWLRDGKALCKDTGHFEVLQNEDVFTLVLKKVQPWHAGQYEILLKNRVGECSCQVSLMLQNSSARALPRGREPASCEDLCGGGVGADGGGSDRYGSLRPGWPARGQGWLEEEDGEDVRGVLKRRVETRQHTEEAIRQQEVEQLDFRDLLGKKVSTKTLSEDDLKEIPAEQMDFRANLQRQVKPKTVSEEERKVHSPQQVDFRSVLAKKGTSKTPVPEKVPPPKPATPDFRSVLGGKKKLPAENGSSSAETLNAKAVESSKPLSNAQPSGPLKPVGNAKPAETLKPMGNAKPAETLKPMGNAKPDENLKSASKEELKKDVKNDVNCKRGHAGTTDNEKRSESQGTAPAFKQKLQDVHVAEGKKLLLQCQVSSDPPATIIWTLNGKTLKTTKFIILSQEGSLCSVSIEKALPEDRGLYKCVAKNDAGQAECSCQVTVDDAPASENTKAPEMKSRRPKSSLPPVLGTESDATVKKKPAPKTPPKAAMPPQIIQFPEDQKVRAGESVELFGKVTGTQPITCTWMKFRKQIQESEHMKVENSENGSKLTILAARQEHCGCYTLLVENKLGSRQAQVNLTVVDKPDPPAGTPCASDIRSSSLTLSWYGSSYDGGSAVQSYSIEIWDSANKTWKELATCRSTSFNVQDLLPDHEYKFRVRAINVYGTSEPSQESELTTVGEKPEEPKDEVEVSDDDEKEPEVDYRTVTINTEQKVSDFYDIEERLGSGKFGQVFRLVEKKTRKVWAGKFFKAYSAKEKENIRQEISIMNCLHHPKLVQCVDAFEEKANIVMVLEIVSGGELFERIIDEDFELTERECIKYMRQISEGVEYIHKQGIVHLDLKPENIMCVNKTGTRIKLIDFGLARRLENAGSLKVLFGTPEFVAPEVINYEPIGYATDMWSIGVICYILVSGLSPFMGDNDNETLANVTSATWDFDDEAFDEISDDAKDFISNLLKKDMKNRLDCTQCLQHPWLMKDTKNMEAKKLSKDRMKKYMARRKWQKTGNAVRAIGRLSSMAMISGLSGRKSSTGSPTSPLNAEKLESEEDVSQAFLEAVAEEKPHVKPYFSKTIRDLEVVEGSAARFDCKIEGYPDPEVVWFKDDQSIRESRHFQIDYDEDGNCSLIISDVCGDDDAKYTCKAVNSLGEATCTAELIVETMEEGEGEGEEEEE
Take `Cn1c2ccccc2c2c3c(c4c5ccccc5n(CCC#N)c4c21)CNC3=O`: the residual activity turned out to be 16%.

Take `Nc1ncnc2c1cnn2-c1ccccc1`: the residual activity worked out at 86%. Same read-out and setting: the result for `O=c1cc(N2CCOCC2)oc2c1ccc1ccccc12` reads 92%.

Take `N#C/C(=C\c1ccc(O)c(O)c1)C(=O)NCc1ccccc1`: the residual activity was found to be 101%.

In the case of `c1ccc(-c2cnc(Nc3ccc(OCCN4CCCC4)cc3)s2)cc1`, the residual activity amounted to 76%. With `Nc1ncnc2c1c(-c1ccc(Oc3ccccc3)cc1)cn2C1CCCC1`, the residual activity was determined as 63%.

Regarding `O=C(NC(NC(=S)Nc1ccc(F)c([N+](=O)[O-])c1)C(Cl)(Cl)Cl)C(c1ccccc1)c1ccccc1` (configuration not stated), the residual activity amounted to 103%. On the same count and under the same terms, as for `O=C1NC(=O)C(c2cn(CCCO)c3ncccc23)=C1c1cnccn1`, the figure is 84%; as for `O=C(Nc1nc2ccccc2n1CCN1CCOCC1)c1cccc([N+](=O)[O-])c1`, 78%. Still for that read-out and setting: as for `NCCNc1ncc(C(N)=O)c(Nc2cccc(C(F)(F)F)c2)n1`, the figure is 67%; as for `O=C(O)/C=C/c1cc(Br)c(Br)c(Br)c1Br`, 94%. With `CC(C)(C)n1nc(Cc2cccc3ccccc23)c2c(N)ncnc21`, the residual activity stood at 73%.

`O=C(CCCc1ccc(-c2ccccc2F)cc1)Nc1ccc(O)cc1`: the residual activity was determined as 102%. Regarding `CCN(CC)CCNC(=O)c1c(C)[nH]c(/C=C2\C(=O)Nc3ccc(Cl)cc32)c1C`, the residual activity came out at 9%. With `CC(C)[C@H](CO)Nc1nc(Nc2cc(N)cc(Cl)c2)c2ncn(C(C)C)c2n1`, the residual activity came out at 82%. On the same count and under the same terms, as for `O=C1Nc2ccc(Cl)cc2/C1=C/c1cc(Cl)c(O)c(Cl)c1`, the figure is 39%.

`COc1cc2nccc(Oc3ccc(NC(=S)NC(=O)c4ccccc4C)cc3)c2cc1OC`: the residual activity turned out to be 67%. On the same count and under the same terms, the result for `N#C/C(=C1/Nc2ccccc2S1)c1ccnc(NCCc2cccnc2)n1` reads 96%.

With `CC(C)(C)c1nc2c3ccc(F)cc3c3c(=O)[nH]ccc3c2[nH]1`, the residual activity amounted to 2%.

For the compound `O=C1Cc2c([nH]c3ccc(Br)cc23)-c2ccccc2N1`, the residual activity was found to be 89%. As for `O=c1cc(N2CCNCC2)oc2c(-c3ccccc3)cccc12`, the residual activity was 93%. In the case of `O=C1NC(=O)c2c1c1c3ccccc3[nH]c1n1cncc21`, the residual activity came to 11%. As to `Nc1n[nH]c2nc3ccccc3nc12`, the residual activity is 95%. Take `NC(=O)Nc1sc(-c2ccc(F)cc2)cc1C(N)=O`: the residual activity came out at 92%. Take `O=C(c1ccccc1)c1ccc(N2CCOCC2)cc1O`: the residual activity is 88%.

The next assay shares this target. The following applies: at 10 µM.
In the case of `Cn1c2ccccc2c2c3c(c4c5ccccc5n(CCC#N)c4c21)CNC3=O`, the residual activity was 11%.

With `Nc1ncnc2c1cnn2-c1ccccc1`, the residual activity came out at 84%. Still for that read-out and setting: the result for `O=c1cc(N2CCOCC2)oc2c1ccc1ccccc12` reads 77%. On to `N#C/C(=C\c1ccc(O)c(O)c1)C(=O)NCc1ccccc1`, for which the residual activity stood at 100%. On the same count and under the same terms, the result for `c1ccc(-c2cnc(Nc3ccc(OCCN4CCCC4)cc3)s2)cc1` reads 58%; that for `Nc1ncnc2c1c(-c1ccc(Oc3ccccc3)cc1)cn2C1CCCC1`, 45%; that for `O=C(NC(NC(=S)Nc1ccc(F)c([N+](=O)[O-])c1)C(Cl)(Cl)Cl)C(c1ccccc1)c1ccccc1` (configuration not stated), 79%. Still for that read-out and setting: as for `O=C1NC(=O)C(c2cn(CCCO)c3ncccc23)=C1c1cnccn1`, the figure is 78%. On the same count and under the same terms, the result for `O=C(Nc1nc2ccccc2n1CCN1CCOCC1)c1cccc([N+](=O)[O-])c1` reads 83%; that for `NCCNc1ncc(C(N)=O)c(Nc2cccc(C(F)(F)F)c2)n1`, 55%; that for `O=C(O)/C=C/c1cc(Br)c(Br)c(Br)c1Br`, 22%.

As to `CC(C)(C)n1nc(Cc2cccc3ccccc23)c2c(N)ncnc21`, the residual activity was found to be 87%. On to `O=C(CCCc1ccc(-c2ccccc2F)cc1)Nc1ccc(O)cc1`, for which the residual activity stood at 82%. Consider `CSc1nc(-c2ccc(F)cc2)c(-c2ccnc(NC(C)c3ccccc3)c2)[nH]1` (configuration not stated), for which the residual activity amounted to 68%. Consider `CCN(CC)CCNC(=O)c1c(C)[nH]c(/C=C2\C(=O)Nc3ccc(Cl)cc32)c1C`, for which the residual activity was found to be 3%. As to `CC(C)[C@H](CO)Nc1nc(Nc2cc(N)cc(Cl)c2)c2ncn(C(C)C)c2n1`, the residual activity was determined as 29%.

Take `O=C1Nc2ccc(Cl)cc2/C1=C/c1cc(Cl)c(O)c(Cl)c1`: the residual activity was determined as 37%.

Turning to `COc1cc2nccc(Oc3ccc(NC(=S)NC(=O)c4ccccc4C)cc3)c2cc1OC`, the residual activity worked out at 80%.

Take `N#C/C(=C1/Nc2ccccc2S1)c1ccnc(NCCc2cccnc2)n1`: the residual activity amounted to 73%. Regarding `CC(C)(C)c1nc2c3ccc(F)cc3c3c(=O)[nH]ccc3c2[nH]1`, the residual activity amounted to 4%. The same measure, in the same setting: the result for `O=C1Cc2c([nH]c3ccc(Br)cc23)-c2ccccc2N1` reads 58%; that for `N#Cc1c(NC(=O)c2cccc3ccccc23)sc2c1CCCC2`, 83%; that for `O=c1cc(N2CCNCC2)oc2c(-c3ccccc3)cccc12`, 95%. Still for that read-out and setting: the result for `O=C1NC(=O)c2c1c1c3ccccc3[nH]c1n1cncc21` reads 8%; that for `Nc1n[nH]c2nc3ccccc3nc12`, 69%; that for `NC(=O)Nc1sc(-c2ccc(F)cc2)cc1C(N)=O`, 31%. The same measure, in the same setting: the result for `O=C(c1ccccc1)c1ccc(N2CCOCC2)cc1O` reads 87%.
